Results published in PubChem BioAssay (NCATS).
Several values for one entry are separate records, joined by “and”; a condition that tells them apart may be missing. Equal entries are not always repeated. Inconclusive results are not listed. Activity calls are given as the source filed them. Unless noted, the call rests on the fitted dose curve; in most records, active means well fitted curve in the direction sought with a large enough effect; inconclusive means small, poorly fitted or top-dose-only effect, or another doubt; inactive means no such curve, though single readings can be large; an effect the other way counts as inactive or inconclusive.

Tests used:
[1] = Cell Viability - N2a (AID 540); conditions: N2a mouse neuroblastoma cell viability; activity change, negative = cytotoxicity: at 92.2 µM (top of the series);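 further: plate controls were DMSO alone for no effect and tamoxifen control for full effect; nearly all actives have a fitted effect of over 45% in size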
In short: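 Mouse neuroblastoma N2a cells (1500/well) were preincubated 5 hr at 37 °C, then exposed to compounds for 40 hr at 37 °C in complete medium. Viability was read as intracellular ATP by CellTiter-Glo luminescence; AC50 from Hill fits.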

[2] = Cell Viability - SH-SY5Y (AID 544);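 further: 0% = DMSO alone and -100% = 100 µM tamoxifen; nearly all actives have a fitted effect of over 55% in size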
In short: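 Human neuroblastoma SH-SY5Y cells (1500/well) in complete medium were exposed to compounds for 40 hr at 37 °C; intracellular ATP was then quantified by CellTiter-Glo luminescence after 20 min at room temperature. AC50 came from Hill-equation concentration-response fits.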

[3] = Cell Viability - Renal Proximal Tubule (AID 545); conditions: renal proximal tubule cells viability, primary cells of rat origin; at 91.7 µM (top of the series);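 further: 0% = DMSO only and -100% = 100 µM tamoxifen; nearly all actives have a fitted effect of over 40% in size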
In short: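 Luminescent ATP signal (CellTiter-Glo) served as the viability read-out after 40 hr compound exposure of freshly isolated rat proximal tubule cells at 37 °C. Concentration-dependent ATP loss was fitted with the Hill equation to give AC50.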

[4] = Cell Viability - Mesenchymal (AID 546); conditions: mesenchymal cells viability, qHTS; activity change, negative = cytotoxicity: at 91.7 µM (top of the series);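 further: cells exposed to compound for 40 hours before reading; 0% = DMSO only and -100% = 100 µM tamoxifen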
In short: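 AC50 values reflect the drop in intracellular ATP in a human kidney mesenchymal line derived from normal glomeruli. Treatment lasts 40 hr at 37 °C in complete medium, and the signal comes from CellTiter-Glo luminescence.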

[5] = Cellular Toxicity (caspase-3) HepG2 (AID 654);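 further: cells exposed to compound for 16 hours before reading; 0% = DMSO alone and 100% = caspase signal from 100 µM tamoxifen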
In short: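 HepG2 cells (1500/well) in complete medium were treated with compounds for 16 hr at 37 °C. Caspase-3/7 activity was then read as luminescence from peptide-aminoluciferin cleavage. AC50 came from Hill fits, normalized to DMSO and 100 uM tamoxifen.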

[6] = Cellular Toxicity (caspase-3) HUV-EC-C (AID 656);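 further: 0% = DMSO basal and 100% = 100 µM tamoxifen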
In short: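 qHTS; HUV-EC-C, 1000 cells/well; 5 hr settle, 16 hr cmpd, 37°C; Caspase-Glo 3/7, 20 min RT; luminescence. Norm: DMSO = 0%, tamoxifen 100 uM = 100%. Hill-fit AC50.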

[7] = Cellular Toxicity (caspase-3) BJ (AID 658);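 further: 0% = DMSO basal and 100% = 10 µM staurosporine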
In short: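 Readout: Caspase-Glo 3/7 luminescence increase in BJ cells after 16 hr treatment at 37 °C. Staurosporine and tamoxifen served as positive controls; AC50 values came from Hill modelling of data normalized to DMSO and 10 uM staurosporine.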

[8] = Cellular Toxicity (caspase-3) MRC-5 (AID 659);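 further: 0% = DMSO basal and 100% = 10 µM staurosporine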
In short: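 Concentration-dependent caspase 3/7 activation is measured in human normal lung fibroblasts (MRC-5) following 16-hour treatment. AC50 values come from standard Hill-equation modeling of luminescence normalized to DMSO and 10 uM staurosporine.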

[9] = Cellular Toxicity (caspase-3) Mesangial (AID 660);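 further: cells exposed to compound for 16 h before the caspase read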
In short: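 Human renal glomerular mesangial cells (1000/well) were treated with compounds for 16 h at 37 °C in complete medium, then caspase 3/7 activity was read by Caspase-Glo luminescence. Data were normalized to DMSO and 100 uM tamoxifen; AC50 from Hill fits.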

[10] = Cellular Toxicity (caspase-3) Hek293 (AID 664);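 further: cells exposed to compound for 16 h at 37 °C before readout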
In short: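 HEK293 cells were exposed to compounds in complete medium for 16 hr at 37 °C, then caspase-3/7 activity was read by Caspase-Glo 3/7 luminescence after 20 min at room temperature. Data normalized to DMSO and 100 uM tamoxifen; AC50 from Hill fits.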

[11] = Cellular Toxicity (caspase-3) N2a (AID 665);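 further: compound exposure lasted 16 h at 37 °C before readout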
In short: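 Mouse N2a neuroblastoma cells (1500/well) were treated with compounds for 16 h at 37 °C, then caspase-3/7 activity was read by Caspase-Glo luminescence after 1 h at room temperature. Data were normalized to DMSO and 10 uM staurosporine; AC50 from Hill fits.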

[12] = qHTS Assay for Identification of Small Molecule Inducers of Hypoxia Response (AID 2120; active means well fitted curve in the direction sought with a large enough effect in the signal ratio, with a control signal flat, not every such curve was filed as active; the % refers to the signal ratio; further: 0% is about no effect)
In short: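 HRE-beta-lactamase reporter in CellSensor HRE-bla ME-180 cells, 2500 cells/well in Opti-MEM with 0.5% dialyzed FBS; compounds tested as titration series, 17 h at 37 degrees C. CCF4 substrate 2.5 h at room temperature; AC50 from 460/530 nm ratio.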

[13] = qHTS assay for small molecule antagonists of retinoid X receptor alpha signaling (AID 588546; active means well fitted inhibition curve with a large enough effect in the signal ratio, with a control signal flat, not every such curve was filed as active; the % refers to the signal ratio;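 further: cells stimulated with 9-cis-retinoic acid as agonist; on the % scale 0 is the no-effect control and ±100 the full control effect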); conditions: HEK293T RXRa-UAS-bla, beta-lactamase ratio, antagonist mode; measured here: W530 green channel, cytotoxicity proxy
In short: (§1)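 Beta-lactamase reporter inhibition, read as CCF4 fluorescence ratio (ex 405, em 460/530 nm) after 2 h at RT. HEK293T UAS-bla cells, 2500/well, were stimulated with 9-cis-RA at 500 or 100 nM final alongside test compound for 18 h at 37 C.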

[14] = target: Retinoic acid receptor RXR-alpha (Homo sapiens) (UniProt P19793); experiment: as above; conditions: HEK293T RXRa-UAS-bla, beta-lactamase ratio, antagonist mode
Sequence of Retinoic acid receptor RXR-alpha (Homo sapiens) (P19793 whole entry, looked up): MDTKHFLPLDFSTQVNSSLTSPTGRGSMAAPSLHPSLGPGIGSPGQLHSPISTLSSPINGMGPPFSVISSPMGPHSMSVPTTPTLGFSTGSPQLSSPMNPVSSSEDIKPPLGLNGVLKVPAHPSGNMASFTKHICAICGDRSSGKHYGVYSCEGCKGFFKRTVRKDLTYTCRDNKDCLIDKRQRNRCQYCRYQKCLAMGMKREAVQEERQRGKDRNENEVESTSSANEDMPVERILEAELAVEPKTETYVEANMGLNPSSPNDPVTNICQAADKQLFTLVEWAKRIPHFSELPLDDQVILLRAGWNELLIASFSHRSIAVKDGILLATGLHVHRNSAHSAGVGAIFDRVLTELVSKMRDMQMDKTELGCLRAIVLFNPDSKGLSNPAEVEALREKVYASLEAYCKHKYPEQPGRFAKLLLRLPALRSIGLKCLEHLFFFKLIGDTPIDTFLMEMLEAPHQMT
In short: as §1

[15] = qHTS assay for environmental chemicals that activate the Aryl hydrocarbon Receptor (AhR) signaling pathway (AID 651777); conditions: 1A2-DRE human hepatoma cells, luciferase, 24 h; activation: stronger effect = higher value; further: % of control where 0% means no effect; nearly all actives have a fitted effect of over 15% in size
In short: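 Induction of CYP1A2 transcription through AhR is detected by luciferase in 1A2-DRE hepatoma cells. Compounds or DMSO act for 24 hr at 37 C before a 30 min One-Glo step at room temperature.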

[16] = target: Peroxisome proliferator-activated receptor alpha (Homo sapiens) (UniProt Q07869); experiment: qHTS assay for small molecule agonists of the peroxisome proliferator-activated receptor alpha (PPARalpha) signaling pathway (AID 651778); conditions: PathHunter PPARalpha complementation, chemiluminescence, 6 h; max response: stronger effect = higher value; further: % of control where 0% means no effect
Sequence of Peroxisome proliferator-activated receptor alpha (Homo sapiens) (Q07869 whole entry, looked up): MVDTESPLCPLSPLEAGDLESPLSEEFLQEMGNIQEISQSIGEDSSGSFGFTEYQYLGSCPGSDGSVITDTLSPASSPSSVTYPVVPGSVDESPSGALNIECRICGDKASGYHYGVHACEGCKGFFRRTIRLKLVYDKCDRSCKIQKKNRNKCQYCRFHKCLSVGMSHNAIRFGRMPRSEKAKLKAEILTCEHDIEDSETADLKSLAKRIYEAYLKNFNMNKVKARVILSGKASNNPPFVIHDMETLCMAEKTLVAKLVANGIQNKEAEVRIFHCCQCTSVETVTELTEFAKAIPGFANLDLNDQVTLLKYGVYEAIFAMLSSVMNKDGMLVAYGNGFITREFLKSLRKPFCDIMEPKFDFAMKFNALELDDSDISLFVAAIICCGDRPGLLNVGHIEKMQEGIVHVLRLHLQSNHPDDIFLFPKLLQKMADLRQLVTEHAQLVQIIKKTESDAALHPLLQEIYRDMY
In short: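 Chemiluminescence from complemented enzyme reported PPARalpha activation in cells after 6 hr of compound treatment at 37 C. The detection reagent was incubated for 60 min at room temperature, and compounds were scored as agonists.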

[17] = qHTS assay for cell viability of HEK293 cells (AID 743288); conditions: ATP luminescence (CellTiter-Glo), 18 h; max response: stronger effect = lower value; further: on the % scale 0 is the no-effect control and ±100 the full control effect; nearly all actives have a fitted effect of over 50% in size
In short: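 HEK293 parental, 2,000 cells/well; ≥5 h pre-incubation 37 C; pintool compound addition; 18 h, 37 C; CellTiter-Glo 30 min RT; luminescence read.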

[18] = qHTS assay for cell viability of the p53RE-bla HCT-116 cell line (AID 743292); further: on the % scale 0 is the no-effect control and ±100 the full control effect; nearly all actives have a fitted effect of over 55% in size
In short: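 In this qHTS counter-screen, metabolically competent p53RE-bla HCT-116 cells were counted via their ATP content. Compounds were applied for 16 h at 37 C and luciferase-coupled luminescence was measured.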

CCCCC(CC)CN (centres undefined)
inactive: activity change, negative = cytotoxicity [1] -20.4% and 2.62% | Potency [2] | activity change, negative = cytotoxicity [3] -8.31% and 1.31% | activity change, negative = cytotoxicity [4] -2.68% and 2.84% | outcome [5] | outcome [6] | outcome [7] | outcome [8] | outcome [9] | outcome [10] | outcome [11] | outcome [12] | max response [14] 27.8% and 7.94% | activation [15] 0.546% and 3.21% | max response [16] -4.52% and -4.66% | max response [17] 2.8% and -10% | Potency [18]
-4.73% and -4.29%: max response [13]

CCC(C)c1ccccc1O (centres undefined)
-6.22% and -6.2% and -6.14%: max response [13]
inactive: activity change, negative = cytotoxicity [1] 0.301% and 2.4% | Potency [2] | activity change, negative = cytotoxicity [3] 2.94% and 2.27% | activity change, negative = cytotoxicity [4] 1.63% and 2.6% | outcome [5] | outcome [6] | outcome [7] | outcome [8] | outcome [9] | outcome [10] | outcome [11] | outcome [12] | max response [14] 0.496% and -0.838% and 1.78% | activation [15] -0.0817% and -0.418% and 0.519% | max response [16] 4.33% and -1.41% and -1.75% | max response [17] 12.6% and 1.15% and -2.8% | Potency [18]

CCCN(CCC)C(=O)SCC
-11.5% and -6.21%: max response [13]
inactive: activity change, negative = cytotoxicity [1] -0.642% | Potency [2] | activity change, negative = cytotoxicity [3] 6.23% | activity change, negative = cytotoxicity [4] 5.65% | outcome [5] | outcome [6] | outcome [7] | outcome [8] | outcome [9] | outcome [10] | outcome [11] | outcome [12] | max response [14] 13.3% and -9.15% | activation [15] 0.446% and -0.849% | max response [16] -2.51% and -1.87% | max response [17] -7.69% and -8.5% | Potency [18]
